Screens: PubChem BioAssay, National Center for Advancing Translational Sciences (NCATS)
In the library only some 3.4% were active in any assay of this set; here they are far more common.
Luciferase inh: qHTS Assay for Inhibitors of Firefly Luciferase. purified firefly luciferase, luminescence, 8 min. Potency, µM (series often up to 57.1 µM), without a hit: at the highest dose activity change, negative = inhibition, usual class: inhibitors. 2.2% of 72,000 active. AID 411, 2009; active means well fitted inhibition curve with a large enough effect; inconclusive means small, poorly fitted or top-dose-only effect; further: on the % scale 0 is the no-effect control and ±100 the full control effect; nearly all actives have a fitted effect of over 40% in size
Target sequence (P08659 whole entry, looked up): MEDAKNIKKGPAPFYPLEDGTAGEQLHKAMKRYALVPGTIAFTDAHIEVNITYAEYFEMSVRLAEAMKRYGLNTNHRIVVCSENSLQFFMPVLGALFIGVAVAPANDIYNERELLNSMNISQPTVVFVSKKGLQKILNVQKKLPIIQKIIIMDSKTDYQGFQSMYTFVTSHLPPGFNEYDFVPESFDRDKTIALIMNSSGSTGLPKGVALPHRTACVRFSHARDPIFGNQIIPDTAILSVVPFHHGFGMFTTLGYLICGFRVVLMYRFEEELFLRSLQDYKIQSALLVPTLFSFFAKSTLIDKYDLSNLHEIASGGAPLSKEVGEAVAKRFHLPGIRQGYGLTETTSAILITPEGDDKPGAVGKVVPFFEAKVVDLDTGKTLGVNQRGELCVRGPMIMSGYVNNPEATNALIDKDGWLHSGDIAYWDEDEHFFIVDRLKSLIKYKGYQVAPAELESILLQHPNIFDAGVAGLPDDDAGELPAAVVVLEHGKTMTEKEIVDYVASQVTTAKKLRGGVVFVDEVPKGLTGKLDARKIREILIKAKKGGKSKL
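qHTS concentration-response profiling: light output of P. pyralis luciferase with luciferin and 10 uM ATP, imidazole buffer pH 7.2. Read by luminescence after 8-min room-temperature incubation.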
PK Bst: Pyruvate Kinase | purified pyruvate kinase, luminescence ATP production; ribose 5-phosphate activator present at AC10 | 1.2% of 51,000 active | Potency, µM; in the data active means potency below about 11 µM; inconclusive means mostly about 12 µM to 25 µM;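 the screen sought inhibitors and activators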;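 further: scaled between full activation by ribose 5 phosphate and full inhibition by luteolin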
GBA mod: Glucocerebrosidase; Lysosomal acid glucosylceramidase (Homo sapiens), P04062; purified enzyme, resorufin glucoside fluorescence (screen aimed at inhibitors), 20 min; 1.1% of 48,000 active; AID 360, 2006; Potency, µM; in the data active means potency below about 15 µM; inconclusive means mostly about 16 µM to 33 µM;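 further: the screen sought inhibitors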
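Compounds titrated against 0.2 nM normal enzyme, 30 uM resorufin beta-D-glucopyranoside substrate, citrate/phosphate buffer with taurocholate and tween-20, pH 5.9. Reaction ran 20 min at room temperature; fluorescence (Ex 548/Em 600) gave AC50.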
* marks the source's active call; other numbers are inactive results; i = inactive; ? = inconclusive; . = not tested or not shown; [ ] = dose if it differs, or a comment. Potency means the concentration at half of the fitted maximal effect.

SMILES	Luciferase inh	PK Bst	GBA mod
CC(NC(=O)COC(=O)CCNC(=O)c1ccco1)C12CC3CC(CC(C3)C1)C2 (configuration not stated)	3%	>57	i
Clc1ccc(-c2nnc(NC3=NCCCCC3)o2)cc1	2.5µM*	6.4*	>77
COc1ccc2nc(-c3ccccc3)[nH]c2c1	6.3µM*	6*	.
c1ccc(-c2cn3nc(-c4ccccc4)sc3n2)cc1	0.13µM*	.	.
Cc1cc(C(=O)CSc2nc3ccccc3[nH]2)c(C)n1C	16µM*	.	>77
Cc1cc(C(=O)Nc2sc3c(c2C#N)CCCC3)no1	13µM*	?	>77
Cn1c(CN2CCCCC2)nc2cc(NC(=O)c3cccs3)ccc21	-14%	>57	>77
CN(C)c1ccc(NC(=O)Nc2cccc(Cl)c2)cc1	10µM*	.	>77
O=C(Oc1ccc2c(c1)OCO2)c1ccncc1	-1%	>57	>77
CCOc1ccc(NC(=O)CSc2nnc(-c3ccncc3)n2CC2CCCO2)cc1 (configuration not stated)	-2%	>57	>77
O=C1C2=C(Nc3cc([N+](=O)[O-])ccc3N2)O[C@@H]1c1ccc([C@H]2OC3=C(Nc4ccc([N+](=O)[O-])cc4N3)C2=O)cc1	-10%[11.4 µM]	.	.
CC(=O)c1cc2ccccc2oc1=O	-2%[25.5 µM]	.	.
Cc1nnc(NC(=O)C2CCCN(S(=O)(=O)Cc3ccccc3)C2)s1 (configuration not stated)	0%	>57	?
Fc1ccc(-c2nnc(-c3ccc(Cl)cc3Cl)o2)cc1	1.3µM*	.	.
OCCSCc1ccccc1	1%[11.4 µM]	.	.
Cc1cc(=O)n2[nH]c(N3C(=O)CCC3=O)nc2n1	0%[25.5 µM]	>26	.
O=C(c1cc(Br)ccc1O)c1cc(Br)ccc1O	7%[11.4 µM]	.	.
O=C(c1ccc2c(c1)OCO2)n1nnc2ccccc21	2%	.	.
C=CCn1c(-c2cccs2)nc2ccccc21	-5%	>57	>77
CC(=O)OC[C@H]1O[C@@H](O/N=C(\C)CCN2CCCCc3nc(C)c(C)cc32)[C@H](OC(C)=O)[C@@H](OC(C)=O)[C@H]1OC(C)=O	0%[11.4 µM]	.	.
CC(=O)Nc1cc(CN2CCCCC2)c(O)c2ncccc12	0%[11.4 µM]	.	.
Cc1ccc(-c2cc(C(=O)Nc3c(C#N)cnn3C)no2)cc1	13µM*	.	>77
O=C(COc1ccc(Cl)cc1Cl)Nc1ccccn1	0.079µM*	0.13*	>77
CCOC(=O)N1CCN(C(=O)c2ccc3nc(N4CCC(C)CC4)sc3c2)CC1	-4%	>57	>77
Cn1c(=S)c2[nH]c(SCCN3C(=O)c4ccccc4C3=O)nc2n(C)c1=O	2%[11.4 µM]	.	.
SMILES	Luciferase inh	PK Bst	GBA mod
CCOCCCNC(=O)c1ccc2c(c1)OCO2	-2%	>57	>77
O=C(Nc1ccc2ccccc2c1)c1cnccn1	7.9µM*	.	>77
CN1C(=O)N(C)C(NC(=O)Nc2ccccc2)C1NC(=O)Nc1ccccc1 (configuration not stated)	-4%	>57	>77
c1cncc(CNc2cc(-c3ccc4c(c3)OCO4)ncn2)c1	-2%[2.29 µM]	.	.
CC(=O)OCC(=O)[C@@]1(O)CC[C@@H]2[C@@H]3CCC4=CC(=O)CC[C@@]4(C)[C@H]3C(=O)C[C@]21C	3%	.	.
Cc1cccc(S(=O)(=O)c2c(N)n(/N=C/c3ccco3)c3nc4ccccc4nc23)c1	0%	.	6.1*
O=C(Nc1ccc2ccccc2c1)c1cccnc1	13µM*	.	.
COCCNc1ncnc2ccc(-c3cccc(OC)c3)cc12	2%[2.29 µM]	.	.
O=C(CN1c2cccc3cccc(c23)S1(=O)=O)NCc1ccc2c(c1)OCO2	-5%	.	.
Cc1ccc(NC(=O)c2cccc(Cl)c2)nc1	-8%	>57	>77
c1csc(CNc2nc(-c3ccc4c(c3)OCO4)nc3ccccc23)c1	-1%[2.29 µM]	.	.
Nc1ccccc1C(=O)C[C@@H](N)C(=O)O	1%[11.4 µM]	.	.
C=CCn1c(C)cc(C(=O)CSc2nnc(Cc3ccccc3)o2)c1C	-3%	>57	.
O=C(NCCO)c1nc(NCCO)c2ccccc2n1	0%	>57	>77
CN(C)C(=O)c1ccc(-c2nccc(NCc3cccnc3)n2)cc1	0%[2.29 µM]	.	.
N#CCc1nc(CSc2nc3ccccc3o2)cs1	-10%	>57	>77
O=C(c1cnccn1)N1CCC[C@@]2(CCN(C(c3ccccc3)c3ccccc3)C2)C1	2%[11.4 µM]	.	.
Cc1occc1C(=O)Nc1cccc2ccccc12	25µM*	i	>77
O=C(Nc1ccc2nsnc2c1)c1ccc2c(c1)OCO2	3.2µM*	.	>77
CCOC(=O)N1CCC(NC(=O)c2cccc3c2C(=O)N(Cc2cccnc2)C3)CC1	2%	>57	>77
CCOC(=O)c1c(C)[nH]c(C(=O)COC(=O)C2CC2C)c1C (configuration not stated)	10µM*	i	7.8*
O=C(OCC(=O)N1CCc2ccccc21)c1ccccc1	20µM*	.	>77
CN(Cc1ccco1)c1cc(-c2ccc3c(c2)OCO3)ncn1	-4%[2.29 µM]	.	.
[O-]/[N+](=C\c1ccncc1)c1ccc(Br)cc1	7.9µM*	.	.
Cn1c(=O)cnc2cnc(OCc3ccccc3)nc21	1%[11.4 µM]	.	.
SMILES	Luciferase inh	PK Bst	GBA mod
CC(C)c1ccc(/C(C(=O)O)=C(\O)C(=O)O)cc1	-5%[11.4 µM]	.	.
C=CCOc1c(CNc2nccs2)cccc1OCC	13µM*	?	>77
O=C(CC(=O)Nc1ccccn1)Nc1ccccn1	-2%	>57	>77
O=C(Cn1nnc(-c2ccccc2F)n1)Nc1ccc(S(=O)(=O)NC2CCCC2)cc1	1%	>57	6.9*
Cc1ccc(NC(=O)c2ccc3ccccc3n2)nc1	6.3µM*	6.9*	?
Ic1ccc2c(c1)N(c1ccccc1)c1cc(Nc3ccc4nc5ccc(I)cc5[n+](-c5ccccc5)c4c3)ccc1N2	-4%[11.4 µM]	.	.
O=S(=O)(c1ccccc1)N1CCC2(CCN(c3ccccc3)CC2)CC1	1%[11.4 µM]	.	.
Cc1cc(C(=O)OCC(=O)N2CCN(C(=O)c3ccco3)CC2)c(C)n1-c1ccc(F)cc1	2%	>57	>77
O=C1CN(C(=O)COC(=O)CCC(=O)c2ccc3c(c2)OCCO3)c2ccccc2N1	20µM*	.	>77
O=S(=O)(O)c1cc(N=Nc2cccc3ccccc23)c(O)c2ncccc12	-6%[11.4 µM]	.	.
Cc1cc(C(=O)CN2C(=O)NC3(CCCc4ccccc43)C2=O)c(C)n1Cc1cccs1 (configuration not stated)	13µM*	.	>77
Cc1ccc(O)c(CNc2ccccn2)c1	-8%	>57	.
Cc1nnc(S(=O)(=O)c2ccc(N=Nc3c(N)nc(N)nc3N)cc2)s1	0%[11.4 µM]	.	.
COCCn1c(=O)c(-c2ccc(OC)cc2)nc2cnc(Nc3cccc(OC)c3)nc21	-2%[11.4 µM]	.	.
